This test has as its target furin, P09958. The test can be described thus: furin cleavage Z-score vs untreated control; higher = more cleavage, active = 3.5 or more, inactive = 1 or less, 8 variable residues between constant flanks. Summed up: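 Purified furin digested bead-held 8-mer peptide–cDNA fusions at 1:10 enzyme:substrate in 0.01 ml of 50 mM HEPES pH 7.5 with CaCl2 and NaCl for 7.5, 15 or 30 min. The cleavage Z-score compares sequencing counts of released DNA with furin-free reactions on a log scale, with lowess adjustment and median absolute deviation scaling.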

The other results are listed elsewhere or left out. The true hit rate is not given.

Chain of furin, P09958 (P09958 whole entry, the tested form may be a part): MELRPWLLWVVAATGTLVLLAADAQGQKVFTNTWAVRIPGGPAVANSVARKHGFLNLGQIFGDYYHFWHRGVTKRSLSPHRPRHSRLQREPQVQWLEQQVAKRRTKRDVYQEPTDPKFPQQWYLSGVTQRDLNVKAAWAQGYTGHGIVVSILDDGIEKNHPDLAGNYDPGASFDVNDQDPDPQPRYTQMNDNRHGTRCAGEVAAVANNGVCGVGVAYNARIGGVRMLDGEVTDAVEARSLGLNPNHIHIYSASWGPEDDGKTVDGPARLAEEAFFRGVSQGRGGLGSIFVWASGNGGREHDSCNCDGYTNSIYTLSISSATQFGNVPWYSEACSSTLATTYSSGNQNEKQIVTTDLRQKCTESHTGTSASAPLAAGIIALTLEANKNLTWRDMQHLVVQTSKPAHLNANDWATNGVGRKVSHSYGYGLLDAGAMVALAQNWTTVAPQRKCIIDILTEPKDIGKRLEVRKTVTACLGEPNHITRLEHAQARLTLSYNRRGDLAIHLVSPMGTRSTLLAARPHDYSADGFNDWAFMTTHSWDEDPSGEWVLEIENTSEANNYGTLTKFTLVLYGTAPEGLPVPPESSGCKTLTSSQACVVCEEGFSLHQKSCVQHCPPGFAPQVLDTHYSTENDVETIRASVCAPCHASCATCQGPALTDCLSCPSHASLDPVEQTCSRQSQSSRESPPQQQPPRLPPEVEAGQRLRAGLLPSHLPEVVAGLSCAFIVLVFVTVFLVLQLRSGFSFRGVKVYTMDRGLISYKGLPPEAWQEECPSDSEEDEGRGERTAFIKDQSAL

With CAVDCCSMSYAGNASASA [HC2011], the “furin cleavage Z-score” value is 0.752 (inactive) (7.5 min), -0.617 (inactive) (15 min) and 0.379 (inactive) (30 min).
Regarding CAARIRVKRYAGNASASA [FS-8], the “furin cleavage Z-score” value is 8.19 (active) (7.5 min), 7 (active) (15 min) and 8.58 (active) (30 min).
For CARCRRNKRIAGNASASA [FS-1649], in that order: 4.5 (active), 6.14 (active) and 4.22 (active).
For CAMHIRRKRIAGNASASA [FS-1235], in that order: 8.17 (active), 9.27 (active) and 7.92 (active).
Turning to CAFKNRSCRIAGNASASA [FS-768], the “furin cleavage Z-score” value runs as follows: (7.5 min) -0.201 (inactive); (15 min) 0.864 (inactive); (30 min) 0.865 (inactive).
For CALILRSKRYAGNASASA [FS-1024], in that order: 9.69 (active), 10.5 (active) and 10.3 (active).
With CALAERRVRIAGNASASA [FS-265], the “furin cleavage Z-score” value (7.5 min) was 0.222 (inactive), the “furin cleavage Z-score” value (15 min) was 0.166 (inactive) and the “furin cleavage Z-score” value (30 min) was -2.18 (inactive).
For CADFDSVIDCAGNASASA [HC884], in that order: -0.725 (inactive), -1.64 (inactive) and -0.179 (inactive).
For CAEVYCHRPSAGNASASA [HC2349], in that order: -0.918 (inactive), 0.00682 (inactive) and -0.904 (inactive).
For CAAEECSQHLAGNASASA [HC1663], in that order: 0.467 (inactive), 0.000249 (inactive) and 1.4.
On to CALTHPVTKYAGNASASA [HC979], for which the “furin cleavage Z-score” value runs as follows: (7.5 min) -1.06 (inactive); (15 min) 1.08; (30 min) 1.75.
For CAANVRRKRYAGNASASA [FS-643], in that order: 12.5 (active), 13.8 (active) and 11.3 (active).
For CASRGENCGYAGNASASA [HC1505], the “furin cleavage Z-score” value is, setting by setting: (7.5 min) 1.28; (15 min) -1.03 (inactive); (30 min) -0.54 (inactive).
For CAAICRRKRYAGNASASA [FS-396], in that order: 11.5 (active), 13.2 (active) and 11.3 (active).
As for CANFISGIQYAGNASASA [HC1044], the “furin cleavage Z-score” value (7.5 min) is -0.934 (inactive), the “furin cleavage Z-score” value (15 min) is -0.739 (inactive) and the “furin cleavage Z-score” value (30 min) is -0.721 (inactive).
For CAFHIRRKRYAGNASASA [FS-651], in that order: 11.7 (active), 12.5 (active) and 10.9 (active).
For CAFHIRRKRYAGNASASA [FU9], in that order: 11 (active), 12.5 (active) and 11.3 (active).
For CASRHRVTRYAGNASASA [FS-1489], in that order: 9.37 (active), 11.3 (active) and 10.7 (active).
In the case of CAAICGKYLFAGNASASA [HC1630], the “furin cleavage Z-score” value is 1.25 (7.5 min), -1.22 (inactive) (15 min) and -0.719 (inactive) (30 min).
For CANHVSPTHYAGNASASA [HC1124], in that order: -0.962 (inactive), 0.0646 (inactive) and -0.575 (inactive).
For CAKMIGGHYVAGNASASA [HC624], in that order: -0.495 (inactive), -0.0648 (inactive) and -0.0572 (inactive).
CACGSVFLVGAGNASASA [HC301]: the “furin cleavage Z-score” value by setting is: (7.5 min) -1.62 (inactive); (15 min) -1.91 (inactive); (30 min) -1.35 (inactive).
For CAEVVTSTWIAGNASASA [HC2244], in that order: 0.57 (inactive), 0.293 (inactive) and 0.802 (inactive).
As to CAEQPCHRPSAGNASASA [HC2342], the “furin cleavage Z-score” value by setting is: (7.5 min) -1.24 (inactive); (15 min) 2.02; (30 min) -0.236 (inactive).
For CAEREISVPAAGNASASA [HC1293], in that order: -0.452 (inactive), -1.55 (inactive) and -0.526 (inactive).
For CAGQLDLSGWAGNASASA [HC1642], in that order: -0.176 (inactive), 0.869 (inactive) and 0.13 (inactive).
For CALRRRRKRYAGNASASA [FS-944], in that order: 11.8 (active), 14.5 (active) and 10.2 (active).
Consider CARRRRNKRYAGNASASA [FS-1403], for which the “furin cleavage Z-score” value (7.5 min) was 12.8 (active), the “furin cleavage Z-score” value (15 min) is 14.4 (active) and the “furin cleavage Z-score” value (30 min) is 10.6 (active).

These data come from the supplement of paper PMC3545927.
